Experimental data reported in PubChem BioAssay AID1861 (The Scripps Research Institute Molecular Screening Center, 2009).
Out of some 290,000 compounds screened, about 3,100 (1.1%) were called active. Rule as the data show it: active = inhibition above about 16% (passing the limit was not always enough); inactive = the rest. The entries come from a sample that favours actives as a whole.

molecular target: Neuropeptides B/W receptor type 1 (Homo sapiens) (UniProt P48145); experiment: blockers of human neuropeptide B/W receptor 1 – cell-based, fluorescence, single concentration, primary screen (AID 1861); settings: GPR7-expressing cells, fluorescence antagonist assay; at 4.4 µM; stronger effect = higher value;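 also: cells stimulated with the agonist NPW; 0% = agonist with vehicle and 100% = vehicle without agonist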
Sequence (P48145 whole entry, looked up): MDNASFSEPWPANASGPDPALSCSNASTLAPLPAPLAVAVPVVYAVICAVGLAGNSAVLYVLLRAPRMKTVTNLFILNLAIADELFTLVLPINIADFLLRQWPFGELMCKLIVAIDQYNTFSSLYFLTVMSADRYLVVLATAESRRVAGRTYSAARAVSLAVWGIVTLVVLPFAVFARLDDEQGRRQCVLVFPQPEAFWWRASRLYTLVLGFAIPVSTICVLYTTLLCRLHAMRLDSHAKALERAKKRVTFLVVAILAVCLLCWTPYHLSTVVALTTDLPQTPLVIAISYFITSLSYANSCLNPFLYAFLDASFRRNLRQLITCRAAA

Row | Structure (SMILES) | inhibition
1 | O=C1CCCN2N=C(SCC(=O)Nc3ccc(Br)cc3)SC2=N1 | 4.5% (inactive)
2 | COc1ccccc1N1CCN(C(=O)c2ccc(NC3=NC4CS(=O)(=O)CC4S3)cc2)CC1 (centres undefined) | -7.21% (inactive)
3 | CCNc1c(NS(=O)(=O)c2ccc(C3CCCCC3)cc2)c(=O)oc2ccccc12 | 12.2% (inactive)
4 | COc1ccccc1C(=O)N/C(=C/c1ccco1)C(=O)Nc1ccc(C(=O)O)cc1 | 0.36% (inactive)
5 | CC(=O)NC(C)c1nc2ccccc2n1Cc1ccccc1F (centres undefined) | -2.12% (inactive)
6 | O=C(COC(=O)c1ccc(F)cc1)NCCCc1ccccc1 | 12.2% (inactive)
7 | COc1ccc(N(CC(=O)NCCSCc2cccc(Cl)c2)S(C)(=O)=O)cc1 | -4.13% (inactive)
8 | CCc1ccccc1NC(=O)c1ccc2snnc2c1 | 4.67% (inactive)
9 | Cc1cc(C)cc(NC(=O)C2CCCN(S(=O)(=O)c3ccc4[nH]c(=O)ccc4c3)C2)c1 (centres undefined) | -6.12% (inactive)
10 | O=C(NC(=O)c1ccccc1)NC(=O)c1ccccc1 | 6% (inactive)
11 | COc1ccccc1N(C(=O)Cn1nnc2ccccc21)C(C(=O)NCc1ccco1)c1ccc(C)o1 (centres undefined) | 27% (active)
12 | CC(C)N1CCC(NC(=O)Nc2ccccc2)CC1 | -11.8% (inactive)
13 | COc1ccc(CC(=O)NC(C)CCc2ccccc2)cc1 (centres undefined) | -6.45% (inactive)
14 | COc1ccc(F)cc1S(=O)(=O)N1CCCCC1 | -5.33% (inactive)
15 | CCN(CC)Cc1c(C(=O)OC)nnn1-c1nonc1N | 36.6% (active)
16 | Cc1ccc(SCc2c(C(=O)N/N=C/c3cccnc3)nnn2-c2nonc2N)cc1 | -12% (inactive)
17 | COC(=O)c1ccc(NC(=O)c2ccccc2NS(=O)(=O)c2ccccc2)cc1 | 17.3% (inactive)
18 | O=C(Nc1nc(-c2ccncc2)cs1)C1COc2ccccc2O1 (centres undefined) | -9.64% (inactive)
19 | CCC(=O)c1ccc(N2CCN(C(=O)c3cc([N+](=O)[O-])ccc3F)CC2)c(F)c1 | 8.34% (inactive)
20 | COC(=O)Cc1ccc(NC(=S)NCc2ccc(Cl)cc2)cc1 | -7.45% (inactive)

Row | Structure (SMILES) | inhibition
21 | O=C(NCCc1ccccn1)c1cccnc1Oc1ccc(Cl)cc1 | -10.8% (inactive)
22 | Cc1ccc2[nH]c3c(c2c1)CN(C(=O)CN1CCN(c2ccccc2)CC1)CC3 | 3.49% (inactive)
23 | Cc1c(CCO)c(=O)n(-c2ccccc2)n1S(=O)(=O)c1ccc(F)cc1 | 33% (active)
24 | COc1ccc(CC(NC(C)=O)C(=O)NC2CCN(C(=O)c3ccc(OC)c(OC)c3)CC2)cc1OC (centres undefined) | 1.05% (inactive)
25 | COc1ccccc1OCCOc1ccc(/C=C2\C(=N)N3N=C(C)SC3=NC2=O)cc1 | 21% (inactive)
26 | CC(=O)c1cccc(NC(=O)c2ccncc2)c1 | -7.93% (inactive)
27 | CC1CCCN(CCCNC(=O)CN2C(=O)COc3ccc(S(=O)(=O)N4CCOCC4)cc32)C1 (centres undefined) | -10.9% (inactive)
28 | O=C(CN1C(=O)NC2(CCCC2)C1=O)Nc1ccc(F)c(F)c1F | 11.1% (inactive)
29 | CCNC(=S)N(CCN(CC)CC)Cc1cc2cc3c(cc2[nH]c1=O)OCCO3 | -10.2% (inactive)
30 | O=C(Nc1cccc(Cl)c1N1CCOCC1)c1cccnc1 | -1.34% (inactive)
31 | O=C(Nc1cccc(Br)c1)c1ccc2snnc2c1 | 6.67% (inactive)
32 | CCOc1ccc(C(CC(=O)O)NC(=O)Cc2ccccc2)cc1OC (centres undefined) | -15.8% (inactive)
33 | CCOC(=O)C1CN(S(=O)(=O)c2ccc(F)cc2)C1 | -9.92% (inactive)
34 | Cc1cc(OCc2ccc(C(=O)Nc3ccc(C(=O)O)cc3)o2)ccc1Cl | 38% (active)
35 | Cc1ccc(OCC(=O)NC(C)c2ccccc2)c([N+](=O)[O-])n1 (centres undefined) | -17% (inactive)
36 | CCN1/C(=C\c2ccc3ccccc3[n+]2CC)Sc2cc(C)ccc21 | 34.1% (active)
37 | CCOc1ccc2nc(N(CCCN(C)C)C(=O)c3ccc(C(=O)c4ccccc4)cc3)sc2c1 | 6.16% (inactive)
38 | Cc1ccc(CN2CCN(Cc3cn(C)nc3-c3ccccc3)CC2CCO)o1 (centres undefined) | -17.8% (inactive)
39 | O=C(CSCc1ccc([N+](=O)[O-])cc1)Nc1cccc(C(=O)Nc2ccccc2C(=O)O)c1 | -8.22% (inactive)
40 | O=C(NCc1ccco1)/C(=C/c1ccco1)NC(=O)c1ccccc1 | -4.86% (inactive)

Row | Structure (SMILES) | inhibition
41 | CC1CCN(S(=O)(=O)c2ccc(S(=O)(=O)NCc3ccco3)cc2)CC1 | 19.6% (active)
42 | C/C(=N\NC(=O)c1cc2c(s1)CCC(C)C2)c1cccnc1 (centres undefined) | -6.07% (inactive)
43 | Nc1nnc(SCC(=O)Nc2ccc3nc(SCC(=O)Nc4ccccc4)sc3c2)s1 | 30.6% (active)
44 | CC(C)NC(=S)N1CCN(C(c2ccccc2)c2ccccc2)CC1 | -13.9% (inactive)
45 | Cc1cc(-c2n[nH]c(=S)n2/N=C/C(Br)=C/c2ccccc2)n[nH]1 | 4.93% (inactive)
46 | COc1cccc2cc(C(N)=O)/c(=N\NC(=O)c3ccccc3)oc12 | 20.9% (inactive)
47 | CCOc1ccc(NC(=O)CCNC(=O)c2ccc(Br)cc2)cc1 | -13.4% (inactive)
48 | COc1ccc(S(=O)(=O)Nc2cccnc2)c(Cl)c1Cl | 4.69% (inactive)
49 | CCOc1ccc(OCc2ccc(C(=O)Nc3cccc(C)n3)o2)cc1 | -9.15% (inactive)
50 | O=C(Nc1cccc(Cl)c1Cl)c1ccccc1NC(=O)C1CC=CCC1C(=O)O (centres undefined) | 1.26% (inactive)
51 | COc1ccc2c(c1)c(C(=O)N/N=C/c1cccs1)c(C)n2C | -1.8% (inactive)
52 | CN(c1cccc(NC(=O)Nc2ccc(Cl)cc2)c1)S(C)(=O)=O | 35.6% (active)
53 | COC(=O)c1ccc(N2CCOCC2)c(NC(=O)c2ccc3c(c2)OCCO3)c1 | -10.5% (inactive)
54 | Cc1ccc(CS(=O)(=O)c2ncc(Cl)c(C(=O)Nc3nnc(C)s3)n2)cc1 | -20.2% (inactive)
55 | Cc1ccc(CNC(=O)C2CCN(S(=O)(=O)c3ccc4nc5c(c(C(=O)O)c4c3)CC(C)CC5)CC2)cc1 (centres undefined) | 27.2% (active)
56 | CC1CN(C(=O)c2cc(COc3c(F)cccc3F)on2)CCN1C (centres undefined) | 5.39% (inactive)
57 | CC(=O)N1CCCc2cc(S(=O)(=O)N3CCCC(C(=O)N4CCN(c5cccc(Cl)c5)CC4)C3)ccc21 (centres undefined) | 35.7% (active)
58 | CCc1ccc(S(=O)(=O)Nc2cc3c(cc2N2CCCCC2)n(C)c(=O)c(=O)n3C)cc1 | 4.78% (inactive)
59 | CCC(Cc1ccccc1)NC(=O)C1CCCCC1 (centres undefined) | -7.32% (inactive)
